# Source: PubChem (several laboratories)
# The list is not random: actives were taken first. Their share in the collection is about 3.7%.
# BoNT F protease = BoNT F light chain protease inhibition; inhibition, % at 10 µM; Multiplex microsphere protease cleavage assay, flow cytometry; 360,000 compounds, 0.22% hits; AID 588497; in the data active = inhibition above about 35%, passing the limit was not always enough; inconclusive = no clear call, values can overlap the other calls; also: plate controls were buffer without enzyme for full effect and enzyme alone for no effect
# Autofluor counter = flagged as autofluorescent in microsphere protease counterscreen; compound autofluorescence counterscreen, microsphere flow cytometry; active compounds read high; fluorescence intensity (concentration not given with the values); 360,000 compounds, 3.1% hits; in the data active = fluorescence intensity above about 16000; inconclusive = no clear call, values can overlap the other calls
# BoNT A protease = inhibitors of Botulinum neurotoxin A light chain protease; AID 588499; multiplex microsphere protease substrate cleavage, flow cytometry; inhibition, % at 10 µM; 360,000 compounds, 0.17% hits; also: plate controls were buffer without enzyme for full effect and enzyme alone for no effect
# Anthrax LF inh2 = inhibitors of Bacillus anthracis lethal factor protease; multiplex microsphere protease cleavage assay, LF; AID 588501; 360,000 compounds, 0.12% hits; inhibition, % at 10 µM; P15917; also: plate controls were buffer without enzyme for full effect and enzyme alone for no effect
# MazEF act = activators of E. coli MazEF toxin-antitoxin RNase | FAM/BHQ RNA-DNA oligo cleavage fluorescence, 5 h | AID 504720 | 350,000 compounds, 0.32% hits | activation, % at 20 µM; in the data active = activation above about 50%
# Target sequence (P0AE70 whole entry, looked up): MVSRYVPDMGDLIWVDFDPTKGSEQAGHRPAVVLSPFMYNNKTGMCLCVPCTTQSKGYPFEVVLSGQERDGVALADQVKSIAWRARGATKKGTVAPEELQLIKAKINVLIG
# An asterisk follows results filed as active; ? = inconclusive; nt = no result shown. Rule as the data show it, unless noted: active = inhibition above about 30%; inconclusive = no clear call, values can overlap the other calls; inactive = below that.
SMILES,BoNT F protease,Autofluor counter,BoNT A protease,Anthrax LF inh2,MazEF act
O=C(NCc1ccccc1)N[C@@H](Cc1ccccc1)C(=O)O,-5,16799*,?,-3,-6
S=c1nc(-c2ccc(Cl)cc2)[nH][nH]1,?,3952,2,-16,10
CCN1C(=O)C(=Cc2ccc(C)s2)C(=O)N(CC)C1=S,7,3018,69*,28,13
Cc1nc(NC(=O)C(C)(C)C)sc1C(=O)Cn1cc(CCCC#N)nn1,-11,6036,0,-1,nt
Cc1ccc(C2C(=O)N(C3CCCC3)CC(=O)N2CC2COc3ccccc3O2)cc1 (stereo not drawn),9,19758*,9,-6,-4
COc1cc(OC)cc(-c2nc3ccccc3s2)c1,-6,23472*,-2,2,-11
CC1Oc2ccccc2N(CC(=O)c2cccc(Cl)c2)C1=O (stereo not drawn),13,19669*,12,-12,-4
CCCCCCc1cc2cc(-c3nnc(-c4ccccc4OC)o3)c(=O)oc2cc1O,0,22218*,?,4,-164
CC(O)(c1cccc(F)c1)c1nc(-c2cccc3cccnc23)cs1 (stereo not drawn),-4,2940,0,1,nt
O=C(CN1CCN(Cc2ccccc2)C1=O)NCCCN1CCOCC1,-1,5999,0,-2,7
CCOC(=O)Nc1cc(C(=O)OC)ccc1C,14,?,6,?,2
CCOC(=O)C1=C(Cc2ccc(Cl)cc2)C(=O)c2ccccc2C1=O,-10,23250*,3,-9,-18
COc1ccc2c(=O)cc(C(F)(F)C(F)(F)F)oc2c1,-2,5991,-1,-4,8
Cc1cc(C(=O)Nc2c(F)cc(F)cc2Br)c(C)o1,-6,17675*,-4,1,1
CCC1(C)Cc2c(sc3nnn(CC(=O)Nc4ccccc4)c(=O)c23)CO1 (stereo not drawn),2,15796,?,-8,2
CN(C)S(=O)(=O)N1CCN(c2ccccc2)CC1,-10,8151,-1,-3,-11
N#Cc1c(NC(=O)CSc2ncn[nH]2)sc2c1CCCC2,-8,3804,1,-3,-2
Cc1nc2sc(C(c3ccc(Cl)cc3)N3CC(C)OC(C)C3)c(O)n2n1 (stereo not drawn),36*,3430,2,1,3
Cc1ccc(CNC(=O)CSc2nc(=O)n3ccc(C)cc3n2)cc1,-7,3415,0,-3,-2
COCCN1C[C@@H](CO)O[C@@H](n2cnc3c(N(C)C)ncnc32)C1,-3,2797,0,-4,nt
CCOc1ccc(Cl)cc1CSc1n[nH]c(CC)n1,-3,22875*,-1,-1,-5
CSc1ncc2[nH]c(C(O)c3ccccc3)nc2n1 (stereo not drawn),0,3618,1,10,1
Cn1cccc1C(=O)OCC(=O)c1c[nH]c2ccccc12,3,4120,0,-2,10
COc1ccc(C(=O)N2CCC(C(=O)Nc3ccccc3OC)CC2)cc1,-3,22688*,?,-1,8
Cn1ccnc1SCC(=O)Nc1cccc(O)c1,0,17009*,-2,-3,-1
SMILES,BoNT F protease,Autofluor counter,BoNT A protease,Anthrax LF inh2,MazEF act
Cc1cc(C)nc(N2CCCC(C(=O)NC(C)CCc3ccco3)C2)n1 (stereo not drawn),-2,23504*,?,-2,-2
COc1ccc(C(=O)N2CCCC(C(=O)N3CCCCCC3)C2)cc1 (stereo not drawn),-4,20377*,-2,-4,-3
Cc1oc(/N=C/c2ccccc2)c(C#N)c1C,-25,4297,-6,-7,1
Cc1cc(C)c2cc(CN(CCCO)S(=O)(=O)c3ccccc3F)c(=O)[nH]c2c1,12,3526,-2,-5,0
COC(=O)c1cc(NC(=O)CC2NCCNC2=O)cc(C(=O)OC)c1 (stereo not drawn),-3,10508,-1,-3,-2
COCCSc1nnc(NC(=O)C2CCCCC2)s1,-2,17088*,-1,-2,4
CCn1c(-c2cccnc2Cl)nc2ccccc21,-1,23168*,1,0,5
O=C(O)CCCCCN1C(=O)CSC1=S,-5,4102,0,-4,2
CCCCOC(=O)c1cccc(NC(=O)CCC(=O)O)c1,-1,20646*,?,1,4
Cc1noc(C)c1C(=O)Nc1ccc(Cl)cc1C(F)(F)F,-2,23519*,-1,-7,4
CCOc1ccccc1N(CC(=O)N1CCN(Cc2ccccc2)CC1)S(=O)(=O)c1ccccc1,-2,4227,-1,-6,6
Cc1ccc2nc(SCC(=O)Nc3cccnc3Cl)[nH]c2c1,2,3834,0,-4,0
CN(C)c1ncnc2c1ncn2[C@H]1CN(Cc2ccc3c(c2)OCO3)C[C@@H](CO)O1,-5,3759,0,-9,nt
O=C(CSc1nc(-c2ccccc2)cs1)NC(=O)NCc1ccco1,-4,11376,-2,-5,7
C=CCn1c(O)c(C(CC)=NCCc2ccccc2)c(=O)[nH]c1=O,-2,22909*,?,0,-4
COc1cc(/C=C(/C#N)C(=O)NCc2ccccc2)cc(OC)c1OC,nt,nt,nt,nt,2
CN1CCc2c(C#N)c(N3CCCCC3)nc(N3CCOCC3)c2C1,nt,nt,nt,nt,-3
CC1CCCN(S(=O)(=O)c2cc(C(=O)NCCc3ccc(S(N)(=O)=O)cc3)ccc2Cl)C1 (stereo not drawn),-6,2832,0,0,3
CCOC(=O)/C(=N\Nc1ccc(C(C)=O)cc1)c1csc(Nc2ccccc2)n1,1,2138,0,0,56*
COc1ccc(S(=O)(=O)N2CCCCC2)cc1NC(=O)C1CC1(Cl)Cl (stereo not drawn),-2,3855,0,4,-12
O=C(Nc1nnc(SCC(=O)N2CCCCC2)s1)C1CCCCC1,27,3005,1,-2,4
Cc1ccc(NC(=O)CC2SC(=O)N(c3ccccc3)C2=O)cc1 (stereo not drawn),-16,4564,0,-7,1
O=C1c2cccc3c([N+](=O)[O-])ccc(c23)C(=O)N1c1ccc(Cl)cn1,-2,20167*,0,1,-19
O=C(Nc1ncc2c(n1)-c1ccccc1CC2)c1ccc(Cl)cc1,3,22185*,2,2,0
O=C(Cc1cccc(NC(=O)C2CCCN(C(=O)C3CCCC3)C2)c1)Nc1cccc(C(=O)N2CCOCC2)c1 (stereo not drawn),2,3390,0,-6,-2
COc1ccc(CCNC(=O)c2cc(-c3ccccc3OC)on2)cc1OC,-5,24479*,?,0,3
O=C(Nc1cc(C(F)(F)F)ccc1N1CCOCC1)C1Cc2ccccc2CN1C(=O)c1ccco1 (stereo not drawn),-1,20221*,2,2,-7
